Source: PubChem BioAssay
This is one part of a sample in which hits are shown more often than they occur.
C diff growth – C. difficile growth inhibition. AID 1259249. 0.25% of 86,000 active. Clostridium difficile clinical isolate growth, OD600, 24 h; stronger effect = lower value. growth activity, negative = inhibition, % at 16 µg/mL (by protocol);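 active = mean growth activity at or below -80% and every replicate also at or below -80%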;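 note: 0% = DMSO wells and -100% = levofloxacin 16 µg/mL wells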
An asterisk follows results filed as active; ! = a repeat was not active.

SMILES	C diff growth
CO[C@H]1CN(C)C(=O)c2cc(NC(=O)Nc3ccccc3)ccc2OC[C@@H](C)NC[C@@H]1C	-1
C[C@H]1CCCCO[C@H](CN(C)S(=O)(=O)c2cn(C)cn2)[C@@H](C)CN([C@@H](C)CO)C(=O)c2cc(NC(=O)CCCN(C)C)ccc2O1	-81*
C[C@H]1CN([C@@H](C)CO)C(=O)Cc2cc(NC(=O)Nc3ccc(F)cc3)ccc2O[C@H]1CN(C)Cc1ccc(C(=O)Nc2ccccc2N)cc1	7
C[C@@H]1CCCCO[C@H](CN(C)CC2CC2)[C@H](C)CN([C@H](C)CO)C(=O)c2cc(NC(=O)Nc3ccc(C(F)(F)F)cc3)ccc2O1	6
Cc1ccc(-c2ccc([C@H]3[C@@H](CO)N4CCCCN(C(=O)Nc5cccc(F)c5)C[C@H]34)cc2)cc1	-96*
O=C(NCC1CCCCC1)[C@H]1[C@H](CO)[C@H]2Cn3c(cccc3=O)[C@@H]1N2CCc1ccccc1	-7
CC(C)NC(=O)NCC[C@@H]1CC[C@@H](NS(=O)(=O)c2ccccc2)[C@@H](CO)O1	4
CCNC(=O)[C@H]1[C@H](CO)[C@H]2Cn3c(ccc(-c4ccc(OC)cc4)c3=O)[C@@H]1N2CC	1
CO[C@H]1CN(C)C(=O)c2cc(NC(=O)Nc3ccc(Cl)cc3)ccc2OC[C@H](C)NC[C@@H]1C	-4
C[C@@H]1CCCCO[C@H](CN(C)CC2CCCCC2)[C@@H](C)CN([C@H](C)CO)C(=O)c2cc(NC(=O)Nc3ccc(C(F)(F)F)cc3)ccc2O1	-59
COc1ccc(S(=O)(=O)Nc2cccc3c2O[C@H](CN(C)S(=O)(=O)c2ccc(Cl)cc2)[C@H](C)CN([C@@H](C)CO)C3=O)cc1	-26
CCC(=O)NC[C@H]1N[C@H](CO)[C@@H]1c1ccc(C2=CCCC2)cc1	-4
CO[C@H]1CN(C)C(=O)c2ccc(NC(=O)Nc3ccccc3Cl)cc2OC[C@H](C)NC[C@@H]1C	14
N#Cc1cccc(-c2ccc3c(c2)[C@H]2[C@H](CCN2Cc2cncnc2)[C@H](CO)N3)c1	-11
CO[C@H]1CN(C)C(=O)c2ccc(NC(=O)Nc3cc(Cl)cc(Cl)c3)cc2OC[C@H](C)NC[C@@H]1C	71
COCC(=O)N1CC2(C1)[C@@H](c1ccccc1)[C@@H](CO)N2C(=O)c1ccccc1	3
CNC(=O)C[C@H]1CC[C@H]2[C@@H](COc3ccc(NC(=O)C(C)C)cc3C(=O)N2C)O1	1
C[C@@H](NC(=O)[C@@H]1[C@@H](CO)[C@@H]2Cn3c(ccc(-c4ccccc4F)c3=O)[C@H]1N2C)c1ccccc1	-6
Fc1ccc(CN2[C@@H]3CNC[C@H]2C3c2ccc(-c3ccccc3)cc2)cc1 (stereo not given in full)	13
CNC[C@@H]1OCCCC[C@@H](C)Oc2ccc(NS(=O)(=O)c3ccc(OC)cc3)cc2C(=O)N([C@@H](C)CO)C[C@H]1C	-2
C[C@H](CO)N1C[C@H](C)[C@@H](CN(C)Cc2ccccc2)Oc2c(NC(=O)Nc3ccc(C(F)(F)F)cc3)cccc2C1=O	13
COc1ccc(C#Cc2ccc([C@H]3[C@H]4CN(Cc5ccccc5F)CCCCN4[C@H]3CO)cc2)cc1	0
OC[C@H]1Nc2ccc(C#Cc3ccc(F)cc3)cc2[C@@H]2[C@H]1CCN2Cc1nccs1	54
COC(=O)c1c(CC[C@@H](CO)NC(=O)N[C@@H](Cc2ccccc2)Cn2cc(-c3ccccc3)nn2)oc(C(=O)N2CCOCC2)c1C(=O)OC	-3
CN(C)C(=O)C[C@H]1C=C[C@H](NC(=O)C2CC2)[C@@H](CO)O1	3
SMILES	C diff growth
C[C@H](CO)N1C[C@H](C)[C@@H](CN(C)S(=O)(=O)c2cn(C)cn2)Oc2ccc(NC(=O)Nc3cccc4ccccc34)cc2CC1=O	-10
C[C@@H]1CN([C@H](C)CO)C(=O)c2cc(NC(=O)Nc3ccc(C(F)(F)F)cc3)ccc2O[C@@H](C)CCCCO[C@H]1CN(C)Cc1ccc2c(c1)OCO2	-100*
Cc1ccc(S(=O)(=O)N2C[C@@H]3N[C@H](C2)C3c2ccc(/C=C/c3ccccc3)cc2)cc1 (stereo not given in full)	-95*!
O=C(C[C@@H]1CC[C@H]2[C@@H](COC[C@@H](O)CN2C(=O)Nc2ccc(C(F)(F)F)cc2)O1)NCC1CCCCC1	-100*!
Cc1ccc(NC(=O)Nc2ccc3c(c2)C(=O)N(C)[C@H]2CC[C@@H](CC(=O)O)O[C@@H]2CO3)cc1	-5
C[C@@H]1CCCCO[C@@H](CN(C)CC2CCCCC2)[C@H](C)CN([C@H](C)CO)C(=O)c2cc(NC(=O)Nc3ccc(C(F)(F)F)cc3)ccc2O1	-104*
C[C@@H]1CN([C@@H](C)CO)C(=O)c2cccc(NC(=O)Nc3cccc4ccccc34)c2O[C@@H]1CN(C)Cc1ccc(C(=O)Nc2ccccc2N)cc1	8
CCCC(=O)N1CC2(CCN(C)CC2)c2c(n(C)c3cc(OC)ccc23)[C@@H]1CO	-1
O=C(C[C@H]1CC[C@@H]2[C@H](COC[C@H](O)CN2C(=O)Nc2ccc(Cl)c(Cl)c2)O1)NCc1ccc(Cl)cc1	-52
CC(C)C#Cc1ccc2c(c1)O[C@H](CN(C)C(=O)c1cccc(F)c1)[C@@H](C)CN([C@H](C)CO)S2(=O)=O	20
CCNC(=O)C[C@@H]1CC[C@@H]2[C@H](COC[C@H](O)CN2C(=O)Nc2ccc(C(F)(F)F)cc2)O1	-97*!
